# Laboratory results: PubChem BioAssay (NCI)
# The panel holds about 83,000 compounds, 20% with a hit somewhere; the sample as a whole holds those more often.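 The endpoint reported here, percent growth, reads 100 for growth as untreated, 0 for no net growth and -100 for all cells dead.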 Activity calls are given as the source filed them. Rule for the calls: active = growth percent below 10; inactive = the rest.
# Test system: RXF 393 renal
# Assay: NCI-60 one-dose screen, 48 h (100 = growth as untreated, 0 = no growth, -100 = all killed)
# Conditions: 10 µM unless noted
row,SMILES,growth
1,COc1cc2cc(C(=O)N3C[C@@H](CCl)c4c3cc(OC(=O)N(CCC(=O)N3CCN(C)CC3)C3CCCCC3)c3ccccc43)[nH]c2c(OC)c1OC,-93.3% (active)
2,Clc1ccc(Nc2nnc(-c3c[nH]c4ccccc34)o2)cc1,90.2% (inactive)
3,Cc1ccc(S(=O)(=O)N(CCn2ccnc2[N+](=O)[O-])CCn2ccnc2[N+](=O)[O-])cc1,84.3% (inactive)
4,O=C(N/N=C/c1ccsc1)c1[nH]c2ccc(Br)cc2c1-c1ccccc1,-47.5% (active)
5,Cc1ccc2nc(NC(=O)Nc3cccc(Cl)c3)sc2c1,121% (inactive)
6,N/C(=N\c1nc2ccc([N+](=O)[O-])cc2s1)NC(=O)Nc1ccccc1Cl,25% (inactive)
7,COc1ccc(/C=C/C(=O)c2ccc(S(=O)(=O)NCCNc3nc(N(C)C)nc(N4CCOCC4)n3)cc2)cc1,92.1% (inactive)
8,O=C(NN1C(=O)/C(=C/C=C/c2ccc([N+](=O)[O-])o2)SC1=S)c1ccncc1,-93.6% (active)
9,Nc1nnc(CS(=O)(=O)c2ccccc2)s1,172% (inactive)
10,CS(=O)(=O)c1ccc(-n2nc(C(=O)NCc3ccccc3)cc2-c2ccc(Cl)cc2)cc1,94.9% (inactive)
11,Cc1cccc(NCC(=O)N2CCN(c3ncnc4c3cnn4-c3ccccc3)CC2)c1,76.3% (inactive)
12,CCCCCCCOc1ccc(S(=O)(=O)Nc2ccc(C)c(F)c2C(=O)O)cc1,114% (inactive)
13,O=C(NNC(=O)c1ccc(OCc2nc3ccc(Cl)cc3[nH]2)cc1)Nc1ccc(Cl)c(C(F)(F)F)c1,67.3% (inactive)
14,OC(c1ccccc1)(c1ccccc1)C1CCN(c2ccc3nnc(Cl)n3n2)CC1,32.8% (inactive)
15,CCOC(=O)c1ccc(NC(=S)NC(=O)c2cccc(NC(=O)c3ccc(C)cc3)c2)cc1,66.9% (inactive)
16,COC(=O)c1cccc(Oc2ccc(NC(=O)Nc3cc(C(F)(F)F)ccc3F)cc2)c1,41.4% (inactive)
17,CCCn1c(NC(=O)c2cccc(C(N)=O)c2)nc2cc(CN3CCCCC3)ccc21,64.5% (inactive)
18,COC(=O)c1c(C(=O)OC)c2c3ccccc3c3ccccc3n2c1C(=O)C(F)(F)F,101% (inactive)
19,CCOc1ccccc1[C@H]1C(C(=O)c2ccc(Cl)cc2)C2(N[C@@H]1c1ccccc1)C(=O)Nc1ccccc12 (stereo partly specified),-66.5% (active)

row,SMILES,growth
1,COc1ccc(N=Nc2c(N)nn3c(N)c(C#N)c(-c4ccccc4)nc23)cc1,8.34% (active)
2,O=C(Nc1ccc(S(=O)(=O)N2CCCCC2)cc1)C(Cl)Cl,115% (inactive)
3,O=C1Nc2ccccc2/C1=C/C(=O)c1cc2ccccc2oc1=O,91.4% (inactive)
4,C/C(=N\Nc1ccc(C(=O)O)cc1)c1cnn(-c2cc(=O)[nH]c3ccc(C)cc23)c1C,93.7% (inactive)
5,CN(C)c1nc(NCCNS(=O)(=O)c2ccc(C(=O)/C=C/c3ccccc3)cc2)nc(N2CCOCC2)n1,79% (inactive)
6,COc1cc(CNC(=O)C[C@H](C)CCC=C(C)C)ccc1OCc1cn(-c2ccc(Br)cc2)nn1,61.8% (inactive)
7,COc1ccc(-n2c(NC(=O)N3CCN(C)CC3)c(C#N)c3ccccc32)cc1,-9.29% (active)
8,O=C1CCC(N2C(=O)c3cccc(NCCCCCC(=O)N4CCN(c5ccc6nc7c(nc6c5C(F)(F)F)C(=O)c5ncccc5C7=O)CC4)c3C2=O)C(=O)N1 (stereo unspecified),-72.1% (active)
9,O=C(CSc1nc2sc3c(c2c(=O)n1-c1ccc(Cl)cc1)CCCC3)NNC(=O)c1ccc(Br)cc1,76% (inactive)
10,COc1ccc2[nH]c(O)c(N=NC(=O)c3ccc4nc(-c5ccc(Cl)cc5)[nH]c4c3)c2c1,43.4% (inactive)
11,COc1cc(/C=N/NC(=O)c2ccc(OCc3nc4ccc(C)cc4[nH]3)cc2)cc(OC)c1OC,39.6% (inactive)
12,CC(C)(C)C(=O)C1CC(C#N)=C2C=Cc3c(ccc4ccccc34)N21 (stereo unspecified),91.8% (inactive)
13,COc1cc(NC(=O)C(C)C)ccc1C(=O)NC(=S)Nc1ccc(S(N)(=O)=O)cc1,88.7% (inactive)
14,COc1c2c(c(Br)c3c1C(CCc1ccccc1)N(C)CC3)OCO2 (stereo unspecified),72.9% (inactive)
15,COc1ccc(CCC2NCCc3c(Br)c4c(c(OC)c32)OCO4)cc1 (stereo unspecified),-17.3% (active)
16,O=CNc1ccc(-n2cnc3cc(-c4ccc(O)cc4)ccc32)cc1,86.5% (inactive)
17,N#CCc1nnc(NC(=O)c2ccc(-n3c(=O)[nH]c4ccccc4c3=O)cc2)s1,112% (inactive)
18,FC(F)(F)c1cc2c(Cl)ncnc2n1CCN1CCOCC1,100% (inactive)
19,Nc1cc(-c2c[nH]c3ccc(Br)cc23)nc2cc(-c3c[nH]c4ccccc34)nn12,-76.7% (active)

# Test system: SF-268 CNS
# Assay: as above
# Conditions: 10 µM unless noted
row,SMILES,growth
1,COc1cc2cc(C(=O)N3C[C@@H](CCl)c4c3cc(OC(=O)N(CCC(=O)N3CCN(C)CC3)C3CCCCC3)c3ccccc43)[nH]c2c(OC)c1OC,-41.5% (active)
2,Clc1ccc(Nc2nnc(-c3c[nH]c4ccccc34)o2)cc1,68.6% (inactive)
3,Cc1ccc(S(=O)(=O)N(CCn2ccnc2[N+](=O)[O-])CCn2ccnc2[N+](=O)[O-])cc1,111% (inactive)
4,O=C(N/N=C/c1ccsc1)c1[nH]c2ccc(Br)cc2c1-c1ccccc1,-56.1% (active)
5,Cc1ccc2nc(NC(=O)Nc3cccc(Cl)c3)sc2c1,118% (inactive)
6,N/C(=N\c1nc2ccc([N+](=O)[O-])cc2s1)NC(=O)Nc1ccccc1Cl,56.1% (inactive)
7,COc1ccc(/C=C/C(=O)c2ccc(S(=O)(=O)NCCNc3nc(N(C)C)nc(N4CCOCC4)n3)cc2)cc1,84.1% (inactive)
8,O=C(NN1C(=O)/C(=C/C=C/c2ccc([N+](=O)[O-])o2)SC1=S)c1ccncc1,-75.7% (active)
9,Nc1nnc(CS(=O)(=O)c2ccccc2)s1,105% (inactive)
10,CS(=O)(=O)c1ccc(-n2nc(C(=O)NCc3ccccc3)cc2-c2ccc(Cl)cc2)cc1,82.2% (inactive)
11,Cc1cccc(NCC(=O)N2CCN(c3ncnc4c3cnn4-c3ccccc3)CC2)c1,73.3% (inactive)
12,CCCCCCCOc1ccc(S(=O)(=O)Nc2ccc(C)c(F)c2C(=O)O)cc1,101% (inactive)
13,O=C(NNC(=O)c1ccc(OCc2nc3ccc(Cl)cc3[nH]2)cc1)Nc1ccc(Cl)c(C(F)(F)F)c1,78.2% (inactive)
14,OC(c1ccccc1)(c1ccccc1)C1CCN(c2ccc3nnc(Cl)n3n2)CC1,63.7% (inactive)
15,CCOC(=O)c1ccc(NC(=S)NC(=O)c2cccc(NC(=O)c3ccc(C)cc3)c2)cc1,102% (inactive)
16,COC(=O)c1cccc(Oc2ccc(NC(=O)Nc3cc(C(F)(F)F)ccc3F)cc2)c1,50.2% (inactive)
17,CCCn1c(NC(=O)c2cccc(C(N)=O)c2)nc2cc(CN3CCCCC3)ccc21,111% (inactive)
18,COC(=O)c1c(C(=O)OC)c2c3ccccc3c3ccccc3n2c1C(=O)C(F)(F)F,101% (inactive)
19,CCOc1ccccc1[C@H]1C(C(=O)c2ccc(Cl)cc2)C2(N[C@@H]1c1ccccc1)C(=O)Nc1ccccc12 (stereo partly specified),43.9% (inactive)

row,SMILES,growth
1,COc1ccc(N=Nc2c(N)nn3c(N)c(C#N)c(-c4ccccc4)nc23)cc1,11.6% (inactive)
2,O=C(Nc1ccc(S(=O)(=O)N2CCCCC2)cc1)C(Cl)Cl,105% (inactive)
3,O=C1Nc2ccccc2/C1=C/C(=O)c1cc2ccccc2oc1=O,105% (inactive)
4,C/C(=N\Nc1ccc(C(=O)O)cc1)c1cnn(-c2cc(=O)[nH]c3ccc(C)cc23)c1C,97.2% (inactive)
5,CN(C)c1nc(NCCNS(=O)(=O)c2ccc(C(=O)/C=C/c3ccccc3)cc2)nc(N2CCOCC2)n1,74.6% (inactive)
6,COc1cc(CNC(=O)C[C@H](C)CCC=C(C)C)ccc1OCc1cn(-c2ccc(Br)cc2)nn1,71.7% (inactive)
7,COc1ccc(-n2c(NC(=O)N3CCN(C)CC3)c(C#N)c3ccccc32)cc1,29.1% (inactive)
8,O=C1CCC(N2C(=O)c3cccc(NCCCCCC(=O)N4CCN(c5ccc6nc7c(nc6c5C(F)(F)F)C(=O)c5ncccc5C7=O)CC4)c3C2=O)C(=O)N1 (stereo unspecified),-29.5% (active)
9,O=C(CSc1nc2sc3c(c2c(=O)n1-c1ccc(Cl)cc1)CCCC3)NNC(=O)c1ccc(Br)cc1,84.9% (inactive)
10,COc1ccc2[nH]c(O)c(N=NC(=O)c3ccc4nc(-c5ccc(Cl)cc5)[nH]c4c3)c2c1,27.3% (inactive)
11,COc1cc(/C=N/NC(=O)c2ccc(OCc3nc4ccc(C)cc4[nH]3)cc2)cc(OC)c1OC,78.7% (inactive)
12,CC(C)(C)C(=O)C1CC(C#N)=C2C=Cc3c(ccc4ccccc34)N21 (stereo unspecified),83.1% (inactive)
13,COc1cc(NC(=O)C(C)C)ccc1C(=O)NC(=S)Nc1ccc(S(N)(=O)=O)cc1,80.8% (inactive)
14,COc1c2c(c(Br)c3c1C(CCc1ccccc1)N(C)CC3)OCO2 (stereo unspecified),45.7% (inactive)
15,COc1ccc(CCC2NCCc3c(Br)c4c(c(OC)c32)OCO4)cc1 (stereo unspecified),20.3% (inactive)
16,O=CNc1ccc(-n2cnc3cc(-c4ccc(O)cc4)ccc32)cc1,84.6% (inactive)
17,N#CCc1nnc(NC(=O)c2ccc(-n3c(=O)[nH]c4ccccc4c3=O)cc2)s1,115% (inactive)
18,FC(F)(F)c1cc2c(Cl)ncnc2n1CCN1CCOCC1,64.5% (inactive)
19,Nc1cc(-c2c[nH]c3ccc(Br)cc23)nc2cc(-c3c[nH]c4ccccc34)nn12,-44.5% (active)
